These results are taken from PubChem BioAssay (Tox21).

Molecules are shown by their SMILES. Values without a mark were called inactive. Results filed as inconclusive are left out. Active and inactive are the calls of the source. Unless noted, the call rests on the fitted dose curve; in most records, active means well fitted curve in the direction sought with a large enough effect in the repeat runs; inconclusive means weak or mixed curves; inactive means no such curve, though single readings can be large; an effect the other way counts as inactive or inconclusive.

The target of assay [1] is Luciferin 4-monooxygenase (Photinus pyralis) (UniProt P08659). As to the kind of experiment: qHTS assay to identify small molecule inhibitors of firefly luciferase (AID 1224835). Further: nearly all actives have a fitted effect of over 25% in size. The method, boiled down:
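Biochemical qHTS: compounds run as interplate titrations against purified firefly enzyme, with D-luciferin and ATP each at its KM concentration. Light output recorded by CCD imaging.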
Background: Quantitative high-throughput screening tests each substance at several concentrations.

The nature of assay [2]: qHTS assay to identify small molecule agonists of the constitutive androstane receptor (CAR) signaling pathway - cell viability counter screen (AID 1224836). Further: nearly all actives have a fitted effect of over 45% in size. The procedure, abridged: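 HepG2-CYP2B6-hCAR, 2500 cells/well, 4 h pre-incubation; cpd 15 conc + PK11195 0.75 uM final; 23 h, 37 C/5% CO2; CellTiter-Fluor, fluorescence.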
Assay [3] can be described thus: qHTS assay to identify small molecule antagonists of the constitutive androstane receptor (CAR) signaling pathway - cell viability counter screen (AID 1224837). Further: nearly all actives have a fitted effect of over 45% in size. The procedure, abridged:
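Cells are seeded, rested 4 hr at 37 C/5% CO2, dosed with compound (15-point series) and 50 nM CITCO, incubated a further 23 hr, and then CellTiter-Fluor reagent is added before fluorescence is read. The line is HepG2 with stable hCAR and CYP2B6-2.2kb.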

Assay [4] deals with Nuclear receptor subfamily 1 group I member 3 (Homo sapiens) (UniProt Q14994). In words: qHTS assay to identify small molecule agonists of the constitutive androstane receptor (CAR) signaling pathway (AID 1224839).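 Further: HepG2 cells stably carrying human CAR and a CYP2B6 luciferase reporter; nearly all actives have a fitted effect of over 15% in size.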 The method, boiled down:
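HepG2-CYP2B6-hCAR cells, 2500/well, 4 h pre-incubation; compounds 15 conc.; PK11195 0.75 uM final; 24 h, 37 C/5% CO2; ONE-Glo luciferase read.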

Assay [5] in a line: qHTS assay to identify small molecule antagonists of the estrogen related receptor signaling pathway with the pleiotropic PPARgamma coactivator (PGC) from Tox21 10K library - cell viability counter screen (AID 1224840; active means well fitted cell-killing curve with a large enough effect in the repeat runs, not every such curve was filed as active; further: nearly all actives have a fitted effect of over 40% in size). The method, boiled down: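 Cell viability is measured by CellTiter-Fluor fluorescence in PGC/ERR cells that receive compounds after a 6-hour attachment period and are then incubated 17.5 hours at 37 C.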

A short description of assay [6]: qHTS assay to identify small molecule antagonists of the estrogen related receptor signaling pathway with the pleiotropic PPARgamma coactivator (PGC) from Tox21 10K library (AID 1224841; call rule not given here; further: actives are mostly falling curves and most rising ones were filed inactive; nearly all actives have a fitted effect of over 50% in size). The method, boiled down: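 Cells stably carrying the PGC/ERR reporter, seeded at 2,000 per well, received pin-transferred compounds 6 h post-plating. Exposure lasted 18 h at 37 C. Signal: One-Glo luminescence.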

Assay [7] can be described thus: qHTS assay to identify small molecule agonists of the estrogen related receptor signaling pathway with the pleiotropic PPARgamma coactivator (PGC) from Tox21 10K library (AID 1224842). Further: nearly all actives have a fitted effect of over 15% in size. The procedure, abridged:
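PGC/ERR reporter cell line, 2,000 cells per well, incubated 6 h at 37 C before 23 nL compound in DMSO was added. After 18 h at 37 C, One-Glo luminescence read following 30 min at room temperature.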

Assay [8] has as its target Thyrotropin receptor (Homo sapiens) (UniProt P16473). In words: qHTS assay to identify small molecule agonists of the thyroid stimulating hormone receptor (TSHR) signaling pathway (AID 1224843; calls by dose curve; further: nearly all actives have a fitted effect of over 45% in size). The procedure, abridged:
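Agonist-mode screen: TSHR HEK293 cells received test chemicals for half an hour at room temperature, then HTRF cAMP detection reagents for one hour prior to fluorescence measurement. Each chemical ran as a 15-concentration series, triplicated.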

Assay [9] is described as follows: qHTS assay to identify small molecule agonists of the hypoxia (HIF-1) signaling pathway - cell viability counter screen (AID 1224844; calls by dose curve; further: nearly all actives have a fitted effect of over 50% in size). The procedure, abridged: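 Viability counter screen: HRE-bla ME-180 cells plated 5 hrs before compound addition, treated 17 hrs at 37C and 5% CO2, then CellTiter-Glo added after the FRET reporter read; luminescence after 30 min.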

The nature of assay [10]: qHTS assay to identify small molecule agonists of H2AX (AID 1224845; active means well fitted activation curve with a large enough effect in the signal ratio in the repeat runs, not every such curve was filed as active; the % refers to the signal ratio). The procedure, abridged: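 Wild-type CHO-K1 cells, plated overnight, exposed 3hr at 37C to 15 concentrations (0.76% DMSO final). Lysed, then HTRF anti-pH2AX (S139) cryptate and anti-H2AX-d2 antibodies, 24 hr room temperature; 665/620 nm emission read.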
Assay [11] in a line: qHTS assay to identify small molecule agonists of H2AX - cell viability counter screen (AID 1224847; calls by dose curve; further: top concentration of the series differs between compounds; nearly all actives have a fitted effect of over 30% in size). The method, boiled down: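 Cells plated first: CHO-K1, 1000 per well in 10% FBS medium, incubated overnight at 37C. Then 15-point compound titration added (final DMSO 0.76%) for 3 hr. Finally CellTiter-Glo added and luminescence read.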
A short description of assay [12]: qHTS assay to identify small molecule antagonists of the estrogen related receptor (ERR) signaling pathway from Tox21 library (AID 1224848). Further: nearly all actives have a fitted effect of over 50% in size. The method, boiled down: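 Quantitative high-throughput format: ERR reporter cells (2,000/well) pre-incubated 6 h, treated 18 h at 37 C with compounds in DMSO alongside positive and negative controls, then read by ONE-Glo luminescence.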

Assay [13] can be described thus: qHTS assay to identify small molecule agonists of the estrogen related receptor (ERR) signaling pathway from Tox21 library (AID 1224849; calls by dose curve; further: nearly all actives have a fitted effect of over 15% in size). The following applies: ERR reporter cell line, ONE-Glo luciferase, 18 h; at 92.4 µM (top of the series) unless noted. The procedure, abridged: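 Quantitative HTS in agonist format: NTP ERR cell line, compounds transferred in DMSO after 6 h plating, 18 h incubation at 37 C, ONE-Glo luminescence endpoint.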

Assay [14] in a line: qHTS RealTime-Glo MT Cell Viability Assay in HepG2 cells - 24 hour (AID 1224867). Further: nearly all actives have a fitted effect of over 50% in size. The procedure, abridged:
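HepG2 cells were seeded at 600 cells/well together with NanoLuc luciferase and a cell-permeant prosubstrate, preincubated 5 h at 37 C/5% CO2, then pin-dosed with compounds in DMSO. Nonlytic luminescence from viable cells was read at each time point.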

Assay [15] in a line: A CellTox Green Cytotoxicity Assay to monitor cytotoxicity in HEK293 cells - 0 hour (AID 1224869). Further: nearly all actives have a fitted effect of over 50% in size. The method, boiled down: (§1)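 Dead-cell fluorescence measured kinetically: asymmetric cyanine dye, HEK293, 600 cells/well, 5 h settle, 23 nL cpd/DMSO, 37 C, reads 0–40 h every 8 h.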
Assay [16] is described as follows: qHTS RealTime-Glo MT Cell Viability Assay in HepG2 cells - 40 hour (AID 1224870). Further: nearly all actives have a fitted effect of over 50% in size. The method, boiled down: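 HepG2 cells (600/well) mixed with RealTime-Glo MT reagent, settled 5 h at 37 C/5% CO2 before compound addition. Nonlytic NanoLuc luminescence from viable-cell prosubstrate reduction read repeatedly during 40 h treatment at 37 C.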
Assay [17] is described as follows: A CellTox Green Cytotoxicity Assay to monitor cytotoxicity in HEK293 cells - 40 hour (AID 1224871). Further: nearly all actives have a fitted effect of over 45% in size. The procedure, abridged: as §1
Assay [18] is described as follows: qHTS assay to identify small molecule agonists of the hypoxia (HIF-1) signaling pathway (AID 1224846; active means well fitted activation curve with a large enough effect in the signal ratio in the repeat runs, not every such curve was filed as active; the % refers to the signal ratio). The procedure, abridged:
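Agonist mode reporter screen. ME-180 cells stably expressing bla under HRE control received test compounds in DMSO for 17 hrs (37C, 5% CO2), and beta-lactamase activity was then detected with the CCF4-AM FRET substrate.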

The nature of assay [19]: qHTS RealTime-Glo MT Cell Viability Assay in HEK293 cells - 32 hour (AID 1224868). The method, boiled down:
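HEK293 cells were seeded at 600 cells/well together with NanoLuc luciferase and cell-permeant prosubstrate, preincubated 5 h at 37 C/5% CO2, then given compound in DMSO by pintool. Luminescence from viable-cell prosubstrate reduction was read repeatedly over 40 h.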

The target in assay [20] is Nuclear receptor subfamily 1 group I member 3 (Homo sapiens) (UniProt Q14994). As to the kind of experiment: qHTS assay to identify small molecule antagonists of the constitutive androstane receptor (CAR) signaling pathway (AID 1224838).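 Further: HepG2 cells stably expressing hCAR with CYP2B6 luciferase reporter stimulated by CITCO; nearly all actives have a fitted effect of over 40% in size.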 The procedure, abridged:
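Luminescence from a CYP2B6-2.2kb promoter reporter in hCAR-expressing HepG2 cells reflects CAR signaling. Cells received compounds at 15 concentrations and 50 nM CITCO (final), then incubated 24 h at 37 C/5% CO2.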
On the % scale 0 is the no-effect control and ±100 the full control effect.

Chain of Luciferin 4-monooxygenase (Photinus pyralis) (P08659 whole entry, looked up): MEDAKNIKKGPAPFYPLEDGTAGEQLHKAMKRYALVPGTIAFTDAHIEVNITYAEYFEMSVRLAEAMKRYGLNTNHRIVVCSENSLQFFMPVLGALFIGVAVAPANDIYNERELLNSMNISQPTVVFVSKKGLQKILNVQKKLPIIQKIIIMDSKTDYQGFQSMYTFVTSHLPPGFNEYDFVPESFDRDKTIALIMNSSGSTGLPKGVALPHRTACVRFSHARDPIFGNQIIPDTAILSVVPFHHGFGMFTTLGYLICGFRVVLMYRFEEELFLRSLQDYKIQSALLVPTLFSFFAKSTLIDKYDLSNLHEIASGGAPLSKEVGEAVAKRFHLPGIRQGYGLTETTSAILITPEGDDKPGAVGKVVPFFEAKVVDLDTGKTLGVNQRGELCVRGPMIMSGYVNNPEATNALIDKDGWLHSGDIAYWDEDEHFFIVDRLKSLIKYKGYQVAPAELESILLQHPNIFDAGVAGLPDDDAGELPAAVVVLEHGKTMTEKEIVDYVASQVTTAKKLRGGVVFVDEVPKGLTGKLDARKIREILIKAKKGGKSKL
Chain of Nuclear receptor subfamily 1 group I member 3 (Homo sapiens) (Q14994 whole entry, looked up): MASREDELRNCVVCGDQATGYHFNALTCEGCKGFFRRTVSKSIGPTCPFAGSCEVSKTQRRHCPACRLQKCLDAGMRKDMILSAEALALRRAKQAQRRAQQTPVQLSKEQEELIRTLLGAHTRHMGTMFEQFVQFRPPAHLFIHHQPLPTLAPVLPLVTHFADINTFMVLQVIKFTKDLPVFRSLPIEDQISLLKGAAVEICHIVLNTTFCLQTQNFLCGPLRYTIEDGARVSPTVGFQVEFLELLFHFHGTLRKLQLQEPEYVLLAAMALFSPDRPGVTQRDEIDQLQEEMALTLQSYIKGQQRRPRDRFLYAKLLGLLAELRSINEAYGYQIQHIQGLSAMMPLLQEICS
Chain of Thyrotropin receptor (Homo sapiens) (P16473 whole entry, looked up): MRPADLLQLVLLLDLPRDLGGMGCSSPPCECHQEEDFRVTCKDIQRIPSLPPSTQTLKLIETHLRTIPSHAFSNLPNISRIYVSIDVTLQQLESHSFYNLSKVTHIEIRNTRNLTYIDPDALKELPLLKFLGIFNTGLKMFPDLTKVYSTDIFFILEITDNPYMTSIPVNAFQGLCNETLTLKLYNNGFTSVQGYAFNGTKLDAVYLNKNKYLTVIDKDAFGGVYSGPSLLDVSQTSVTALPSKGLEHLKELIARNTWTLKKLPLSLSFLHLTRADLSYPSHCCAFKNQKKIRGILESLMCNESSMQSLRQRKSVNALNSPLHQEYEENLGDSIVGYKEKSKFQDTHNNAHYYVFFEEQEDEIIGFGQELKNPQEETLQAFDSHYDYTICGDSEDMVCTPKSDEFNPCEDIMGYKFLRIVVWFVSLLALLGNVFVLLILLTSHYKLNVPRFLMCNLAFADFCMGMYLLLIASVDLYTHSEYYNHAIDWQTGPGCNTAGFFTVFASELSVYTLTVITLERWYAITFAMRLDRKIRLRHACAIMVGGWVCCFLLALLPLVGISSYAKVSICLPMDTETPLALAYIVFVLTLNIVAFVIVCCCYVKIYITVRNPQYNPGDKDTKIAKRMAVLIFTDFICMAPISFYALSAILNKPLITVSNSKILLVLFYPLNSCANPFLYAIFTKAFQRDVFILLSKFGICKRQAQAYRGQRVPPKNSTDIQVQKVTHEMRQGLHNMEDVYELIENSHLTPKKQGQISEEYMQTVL

On to `CC(C)(CO)[C@@H](O)C(=O)NCCC(=O)O`, for which the Potency entry in assay [1], in assay [2], in assay [3], in assay [4], in assay [5] and in [6] was “inactive” throughout. The Potency result in assay [7], in [8], in [9], in assay [10], in assay [11] and in assay [12] was “inactive” each time. Besides, the Potency result in assay [14], in [15], in assay [16] and in [17] was “inactive” each time. Besides, the activity change, positive = activation in assay [13] was 7.16%.

As to `C[C@@H]1CN(c2c(F)c(F)c3c(=O)c(C(=O)O)cn(C4CC4)c3c2F)C[C@H](C)N1`, in assay [1], the activity change, negative = inhibition is 4.05% [at 23.6 µM]. In addition, the viability change, negative = cytotoxic was 4.91% [at 19 µM] in assay [2] and 2.41% [at 19 µM] in assay [5]. Moreover, the figures for the activity change, negative = cytotoxicity in [3] and in [14] were 2.19% [at 19 µM] and 0.621% [at 15.8 µM], respectively. For the same compound, the activation in assay [4] was 0.519% [at 19 µM]; in assay [7] it was 6.21% [at 19 µM]; in assay [8], -4.01% [at 19 µM]; in assay [18], 0.101% [at 15.8 µM]. In addition, the activity, negative = inhibition is 20.9% [at 19 µM] in assay [6] and 2.94% [at 19 µM] in [12]. The activation (H2AX phosphorylation) in [10] is -0.115% [at 31.6 µM]. Moreover, the activity change, positive = activation in assay [13] was 1.67% [at 19 µM] (active). Moreover, the activity change, negative = cytotoxic in assay [19] is 11.6% [at 15.8 µM]. The cytotoxicity in [15] is 5.43% [at 15.8 µM]. The cytotoxicity increase in assay [17] was -4.55% [at 15.8 µM].

As for `Cc1c(C(=O)NCCO)[n+](=O)c2ccccc2n1[O-]`, the Potency result in [1], in assay [2], in assay [3], in [20], in assay [5] and in assay [8] was “inactive” in each case. Moreover, the Potency entry in assay [10], in assay [11], in assay [14], in assay [19], in assay [15] and in assay [16] was “inactive” in each case. Besides, in assay [17], the Potency entry was “inactive”. For the same compound, the compound was classed as inactive in assay [18].

Take `C=C(C)C(=O)OCCOP(=O)(O)O`: the Potency entry in [1], in assay [2], in assay [3], in assay [20], in [5] and in assay [8] was “inactive” throughout. Further, the Potency result in assay [10], in assay [14], in assay [15], in assay [16] and in assay [17] was “inactive” in each case. Besides, in assay [18], the compound was called inactive.

As to `O=c1[nH]cnc2c1ncn2[C@@H]1O[C@H](CO)[C@@H](O)[C@H]1O`, the Potency result in assay [1], in assay [2], in assay [3], in assay [20], in assay [5] and in [6] was “inactive” throughout. The Potency result in assay [7], in [8], in [9], in [10], in assay [12] and in [14] was “inactive” in each case. The Potency entry in [19], in [15], in assay [16] and in [17] was “inactive” each time. Besides, the outcome in assay [18] was inactive. Further, the activity change, positive = activation in assay [13] was 2.74% [at 42.5 µM].

In the case of `CCOc1ccc(NC(N)=O)cc1`, the Potency entry in [1], in [2], in [3], in [20], in assay [5] and in assay [6] was “inactive” throughout. Also, the Potency entry in [7], in assay [8], in [9], in [11], in [12] and in assay [14] was “inactive” each time. Besides, the Potency result in assay [19], in assay [15], in assay [16] and in assay [17] was “inactive” throughout. Moreover, the outcome in [18] was inactive. In addition, the activity change, positive = activation in assay [13] is 1.88%.

As to `COc1cc(N)c(Cl)cc1C(=O)NC1CCN(Cc2ccccc2)CC1`, the Potency entry in assay [1], in assay [2], in [3], in assay [20], in assay [5] and in [8] was “inactive” throughout. For the same compound, the Potency entry in assay [9], in assay [10], in assay [11], in assay [14], in [15] and in assay [16] was “inactive” throughout. Besides, the Potency entry in [17] is “inactive”.
